Measured values reported in PubChem BioAssay.
Values without a mark were called inactive. The source made the active and inactive calls. Rule as the data show it, unless noted: active = inhibition above about 33%; inactive = the rest.

Target: Steroidogenic factor 1 (Homo sapiens) (UniProt Q13285)
Experiment: SF1 (NR5A1) inverse agonists, counter-screen for LRH-1 inverse agonist project, cell-based, luminescence, high throughput (AID 651614; in the data active = inhibition above about 44%;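 also: cells cotransfected with StAR promoter reporter and SF1 expression vector; 0% = vehicle on cells with receptor and 100% = vehicle on cells lacking receptor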)
Conditions: cell-based SF1 luciferase reporter, at 3.6 µM, stronger effect = higher value

Chain of Steroidogenic factor 1 (Homo sapiens) (Q13285 whole entry, looked up): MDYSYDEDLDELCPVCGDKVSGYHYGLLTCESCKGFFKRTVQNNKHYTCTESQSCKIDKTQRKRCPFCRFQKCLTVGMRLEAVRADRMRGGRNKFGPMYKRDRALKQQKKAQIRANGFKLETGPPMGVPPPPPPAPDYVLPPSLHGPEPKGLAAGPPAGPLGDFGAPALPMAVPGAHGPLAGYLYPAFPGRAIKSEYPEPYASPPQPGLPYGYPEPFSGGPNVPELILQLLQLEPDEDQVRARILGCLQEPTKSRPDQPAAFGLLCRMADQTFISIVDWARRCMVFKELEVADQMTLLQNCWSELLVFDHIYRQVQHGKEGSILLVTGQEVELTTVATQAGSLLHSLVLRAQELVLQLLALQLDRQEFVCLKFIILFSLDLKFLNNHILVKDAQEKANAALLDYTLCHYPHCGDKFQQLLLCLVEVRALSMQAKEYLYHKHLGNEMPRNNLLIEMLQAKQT

| SMILES | inhibition |
| --- | --- |
| COc1ccc(NC(=S)NCCc2ccc(F)cc2)c(OC)c1 | 18.5% |
| CC(=O)c1ccc(NC(=O)CN2C(=O)NC3(CCc4ccccc43)C2=O)cc1 (stereo not given) | 49.3% (active) |
| CN1CC(=O)N(CC(=O)Nc2ccc(N3CCOCC3)cc2)C1=O | 65.2% (active) |
| O=C(c1ccccc1)N1CCN(c2ccc([N+](=O)[O-])c(N3CCOCC3)c2)CC1 | 34.7% |
| CC(O)(c1cccc(F)c1)c1nc(-c2ccc(S(C)(=O)=O)cc2)cs1 (stereo not given) | 44.9% (active) |
| O=C(c1ccc(Cl)cc1)N1CCCCC(Cl)C1=O (stereo not given) | 57.2% (active) |
| O=C(Nc1cccc(NC(=O)c2ccccc2Cl)c1)c1ccc([N+](=O)[O-])o1 | 66.8% (active) |
| O=C(Nc1ccc(Cl)cn1)c1ccc([N+](=O)[O-])o1 | 55% (active) |
| CC(=O)Nc1cc(-c2ccc(S(C)(=O)=O)cc2)cn2c(-c3ccc(F)c(Cl)c3)cnc12 | 51.7% (active) |
| COc1ccc(N2CCN(C(=O)CN3C(=O)NC4(CCCCCC4)C3=O)CC2)cc1 | 43.3% (active) |
| COc1ccccc1NC(=O)CN1CCN(CC(=O)Nc2ccc3c(c2)OCCO3)CC1 | 49.5% (active) |
| CCCN(CC(=O)Nc1ccc(C(N)=O)cc1)CC(=O)Nc1ccccc1C | 53.9% (active) |
| O=C(NCc1cccc(C(F)(F)F)c1)c1cc(-c2ccccc2)nn1CC1CC(c2cccnc2)=NO1 (stereo not given) | 32.1% |
| O=C(COC(=O)c1ccc(S(=O)(=O)N2CCCC2)cc1)Nc1ccc(N2CCOCC2)cc1 | 57.4% (active) |
| O=C(CSc1nc2[nH]ncc2c(=O)n1-c1ccccc1)c1ccc2c(c1)OCCO2 | 32.6% |
| CC(NC(=O)c1ccco1)C(c1cccs1)N1CCN(c2ccccc2)CC1 (stereo not given) | 34.2% |
| CCCc1cc(=O)oc2c(C)c(OCC(=O)NCCN3CCOCC3)ccc12 | 46.3% (active) |
| CCc1ccc2oc(C(=O)NCc3ccncc3)c(C)c2c1 | 61% (active) |
| Cc1cc(OCC(=O)Nc2ccc(OCc3ccccc3)cc2)nc(C(C)C)n1 | 32.4% |
| CC(=O)/C(=N/Nc1ccccc1[N+](=O)[O-])N1CCCc2ccccc21 | 52.1% (active) |

| SMILES | inhibition |
| --- | --- |
| O=C(C[n+]1ccc(Cc2ccccc2)cc1)Nc1ccc([N+](=O)[O-])cc1Cl | 45.6% (active) |
| O=C(Nc1cccc2ccccc12)c1ccc([N+](=O)[O-])o1 | 70.8% (active) |
| CCCc1cc(=O)oc2c(C)c(OCC(=O)NC3CC(C)(C)NC(C)(C)C3)ccc12 | 59% (active) |
| Cc1cccc(NC(=O)c2ccc([N+](=O)[O-])o2)c1C | 60.4% (active) |
| Cc1ccc(/C=C2\SC(=S)N(c3c(C)n(C)n(-c4ccccc4)c3=O)C2=O)cc1 | 45.5% (active) |
| CC1CC(C)CN(c2cc(N(C)CCO)c([N+](=O)[O-])c3nonc23)C1 (stereo not given) | 63.6% (active) |
| CN(C)c1ccc(C=c2c3ccccc3n3c2cc(-c2ccc(Cl)cc2)[n+]3C)cc1 | 69% (active) |
| COc1ccc(/C=N/NC(=O)c2[nH]c3ccc(Br)cc3c2-c2ccccc2)cc1 | 50.7% (active) |
| CCCc1cc(NCCOCCO)n2c(nc3ccccc32)c1C#N | 36.6% |
| O=C(Nc1nccs1)c1ccc(S(=O)(=O)NCC2CCCCC2)cc1 | 42.4% |
| O=C(Nc1nc(-c2ccccn2)cs1)c1ccc([N+](=O)[O-])o1 | 77.7% (active) |
| Cc1ccc(NC(=O)CSc2nnc([C@@H]3CCCN3C(=O)OC(C)(C)C)o2)c(C)c1 | 54.5% (active) |
| C=CCNC(=S)N/N=C(\C)c1ccccn1 | 88.6% (active) |
| O=C(NCCN1CCOCC1)c1ccc2c(c1)N(Cc1ccccc1F)C(=O)CS2 | 36.2% |
| COc1cccc(C=Nc2ccc3c(c2)OCCO3)c1O | -7.99% |
| COc1cc(NC(=O)CN2C(=O)NC(c3ccccc3)(c3ccccc3)C2=O)c(C)cc1[N+](=O)[O-] | 35.3% |
| c1cnn(-c2nc(N3CCOCC3)nc(N3CCOCC3)n2)c1 | 48.2% (active) |
| O=C(Nc1cccc([N+](=O)[O-])c1)c1ccc([N+](=O)[O-])o1 | 70.5% (active) |
| Cc1ccc(NC(=O)CSc2nsc(SCC(=O)Nc3ccc(C)cc3C)c2C#N)c(C)c1 | 34.5% |
| Cc1ccc(NC(=O)CN2CCC(NC(=O)C3CCCCC3)CC2)c(Br)c1 | 44.9% (active) |

Test system: not listed separately
Experiment: VP16 transactivation reporter inhibitors, counter-screen for LRH-1 inverse agonist project, cell-based, luminescence, high throughput (AID 651615)
Conditions: Gal4-VP16 luciferase reporter cells, at 3.6 µM, stronger effect = higher value

| SMILES | inhibition |
| --- | --- |
| COc1ccc(NC(=S)NCCc2ccc(F)cc2)c(OC)c1 | -8.33% |
| CC(=O)c1ccc(NC(=O)CN2C(=O)NC3(CCc4ccccc43)C2=O)cc1 (stereo not given) | -0.14% |
| CN1CC(=O)N(CC(=O)Nc2ccc(N3CCOCC3)cc2)C1=O | -10.9% |
| O=C(c1ccccc1)N1CCN(c2ccc([N+](=O)[O-])c(N3CCOCC3)c2)CC1 | 3.81% |
| CC(O)(c1cccc(F)c1)c1nc(-c2ccc(S(C)(=O)=O)cc2)cs1 (stereo not given) | -6.85% |
| O=C(c1ccc(Cl)cc1)N1CCCCC(Cl)C1=O (stereo not given) | 1.69% |
| O=C(Nc1cccc(NC(=O)c2ccccc2Cl)c1)c1ccc([N+](=O)[O-])o1 | -5.43% |
| O=C(Nc1ccc(Cl)cn1)c1ccc([N+](=O)[O-])o1 | -20.8% |
| CC(=O)Nc1cc(-c2ccc(S(C)(=O)=O)cc2)cn2c(-c3ccc(F)c(Cl)c3)cnc12 | 3.98% |
| COc1ccc(N2CCN(C(=O)CN3C(=O)NC4(CCCCCC4)C3=O)CC2)cc1 | -4.03% |
| COc1ccccc1NC(=O)CN1CCN(CC(=O)Nc2ccc3c(c2)OCCO3)CC1 | -7.19% |
| CCCN(CC(=O)Nc1ccc(C(N)=O)cc1)CC(=O)Nc1ccccc1C | 6.63% |
| O=C(NCc1cccc(C(F)(F)F)c1)c1cc(-c2ccccc2)nn1CC1CC(c2cccnc2)=NO1 (stereo not given) | 6.07% |
| O=C(COC(=O)c1ccc(S(=O)(=O)N2CCCC2)cc1)Nc1ccc(N2CCOCC2)cc1 | -7.59% |
| O=C(CSc1nc2[nH]ncc2c(=O)n1-c1ccccc1)c1ccc2c(c1)OCCO2 | -16.1% |
| CC(NC(=O)c1ccco1)C(c1cccs1)N1CCN(c2ccccc2)CC1 (stereo not given) | -0.25% |
| CCCc1cc(=O)oc2c(C)c(OCC(=O)NCCN3CCOCC3)ccc12 | -19.2% |
| CCc1ccc2oc(C(=O)NCc3ccncc3)c(C)c2c1 | 6.18% |
| Cc1cc(OCC(=O)Nc2ccc(OCc3ccccc3)cc2)nc(C(C)C)n1 | 15.2% |
| CC(=O)/C(=N/Nc1ccccc1[N+](=O)[O-])N1CCCc2ccccc21 | 22.7% |

| SMILES | inhibition |
| --- | --- |
| O=C(C[n+]1ccc(Cc2ccccc2)cc1)Nc1ccc([N+](=O)[O-])cc1Cl | 5.52% |
| O=C(Nc1cccc2ccccc12)c1ccc([N+](=O)[O-])o1 | -3.59% |
| CCCc1cc(=O)oc2c(C)c(OCC(=O)NC3CC(C)(C)NC(C)(C)C3)ccc12 | 9.82% |
| Cc1cccc(NC(=O)c2ccc([N+](=O)[O-])o2)c1C | -8.95% |
| Cc1ccc(/C=C2\SC(=S)N(c3c(C)n(C)n(-c4ccccc4)c3=O)C2=O)cc1 | -2.06% |
| CC1CC(C)CN(c2cc(N(C)CCO)c([N+](=O)[O-])c3nonc23)C1 (stereo not given) | -3.82% |
| CN(C)c1ccc(C=c2c3ccccc3n3c2cc(-c2ccc(Cl)cc2)[n+]3C)cc1 | 86.3% (active) |
| COc1ccc(/C=N/NC(=O)c2[nH]c3ccc(Br)cc3c2-c2ccccc2)cc1 | 32.6% (active) |
| CCCc1cc(NCCOCCO)n2c(nc3ccccc32)c1C#N | -14.6% |
| O=C(Nc1nccs1)c1ccc(S(=O)(=O)NCC2CCCCC2)cc1 | 33.3% (active) |
| O=C(Nc1nc(-c2ccccn2)cs1)c1ccc([N+](=O)[O-])o1 | 16.4% |
| Cc1ccc(NC(=O)CSc2nnc([C@@H]3CCCN3C(=O)OC(C)(C)C)o2)c(C)c1 | -1.31% |
| C=CCNC(=S)N/N=C(\C)c1ccccn1 | 54.8% (active) |
| O=C(NCCN1CCOCC1)c1ccc2c(c1)N(Cc1ccccc1F)C(=O)CS2 | -9.87% |
| COc1cccc(C=Nc2ccc3c(c2)OCCO3)c1O | -25.9% |
| COc1cc(NC(=O)CN2C(=O)NC(c3ccccc3)(c3ccccc3)C2=O)c(C)cc1[N+](=O)[O-] | 9.47% |
| c1cnn(-c2nc(N3CCOCC3)nc(N3CCOCC3)n2)c1 | 20.2% |
| O=C(Nc1cccc([N+](=O)[O-])c1)c1ccc([N+](=O)[O-])o1 | -20.3% |
| Cc1ccc(NC(=O)CSc2nsc(SCC(=O)Nc3ccc(C)cc3C)c2C#N)c(C)c1 | -0.96% |
| Cc1ccc(NC(=O)CN2CCC(NC(=O)C3CCCCC3)CC2)c(Br)c1 | 7.56% |
